Assay outcomes: PubChem, several laboratories
PDI turbidity – inhibitors of human protein disulfide isomerase; P07237; PDI insulin aggregation turbidity, A650, 90 min; inhibition, % at 10 µM; hit rate 0.052% among 350,000; AID 588391;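 active = mean inhibition across replicates of 30% or more, whatever share of single replicates reach that level; inconclusive = mean inhibition below 30% while every single replicate reaches 30%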
Target sequence (P07237 whole entry, looked up): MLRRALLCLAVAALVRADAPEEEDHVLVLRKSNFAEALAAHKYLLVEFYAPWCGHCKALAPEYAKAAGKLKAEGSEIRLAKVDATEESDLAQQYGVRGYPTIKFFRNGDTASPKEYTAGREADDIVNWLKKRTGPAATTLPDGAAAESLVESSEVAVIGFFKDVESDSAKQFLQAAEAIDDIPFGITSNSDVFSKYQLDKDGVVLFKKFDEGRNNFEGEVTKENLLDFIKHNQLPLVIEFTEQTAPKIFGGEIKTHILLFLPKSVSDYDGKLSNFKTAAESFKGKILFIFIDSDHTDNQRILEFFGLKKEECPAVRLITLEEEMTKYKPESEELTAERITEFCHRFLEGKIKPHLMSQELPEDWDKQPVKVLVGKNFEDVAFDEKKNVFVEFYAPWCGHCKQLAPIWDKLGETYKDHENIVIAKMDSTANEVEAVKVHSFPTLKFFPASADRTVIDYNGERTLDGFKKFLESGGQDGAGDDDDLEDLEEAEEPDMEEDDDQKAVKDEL
ARNT-TACC3 inh – disrupts binding between human ARNT and TACC3; AlphaScreen His-ARNT PAS-B/GST-TACC3 binding, luminescence; TACC3 fragment carries E629A point mutation; inhibition, % at 9.99 µM; Q9Y6A5; hit rate 0.66% among 390,000;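 active = mean inhibition of replicates at least 50% and at least half of replicates each reaching 50%; inconclusive = half or more replicates reach 50% but mean below 50%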;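 note: 0% = complete ARNT plus TACC3 wells and 100% = ARNT alone without TACC3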
ALR inh – human ALR oxidase inhibition via reduced H2O2 | purified ALR, DTT oxidation, H2O2 HRP-luminol luminescence | hit rate 3.8% among 290,000 | P55789 | inhibition, % (test concentration not listed) | AID 485317;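 active = mean replicate inhibition above about 79%, with every replicate also reaching it, limit read from the data; inconclusive = only one of the two criteria met; inactive = mean below limit and not every replicate reaching it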
CendR NRP1 mod – NRP-1/CendR interaction modulation. AID 602438. O14786. FAM-RPARPAR peptide binding to NRP-1, fluorescence polarization. inhibition, % at 25 µM. hit rate 0.85% among 360,000;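 active = inhibition or corrected inhibition above about 18%, plus a signal ratio from 0.5 to 1.5, limit read from the data, passing the limit was not always enough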
ERp5 block – blocks human ERp5 reductase activity on insulin. AID 651711. Q15084. inhibition, % at 9.99 µM. ERp5 insulin aggregation, absorbance 650 nm, 90 min. hit rate 0.05% among 350,000;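 active = mean replicate inhibition above about 25%, with every replicate also reaching it, limit read from the data, passing the limit was not always enough; inconclusive = only one of those two criteria met; inactive = neither criterion met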
PglD DTNB – inhibitors of Campylobacter jejuni PglD acetyltransferase; purified PglD enzyme, DTNB colorimetric CoA detection; inhibition, % at 12.5 µM; hit rate 0.098% among 360,000; AID 602405; in the data active = inhibition above about 16%, passing the limit was not always enough; inconclusive = no clear call, values can overlap the other calls
An asterisk follows results filed as active; ? = inconclusive; · = no result shown. The entries come from a sample that favours hits as a whole.

SMILES	PDI turbidity	ARNT-TACC3 inh	ALR inh	CendR NRP1 mod	ERp5 block	PglD DTNB
CC=Cc1ccc2n(c1=O)C[C@@H]1[C@@H](CO)[C@H](C(=O)NCC(F)(F)F)N(CC)[C@H]21 (mixture of isomers)	·	22	·	·	-2	2
Cc1cc(N/N=C/c2ccc(O)cc2)c2cccc(C)c2n1	-6	1	100*	-2	2	-8
O=C(COc1ccccc1)NC1=NCCS1	-1	-23	2	5	·	·
Cc1ccc2c(c1)c1c(n2CC(O)CNC2CCCC2)CCCC1 (stereo unspecified)	19	7	89*	-1	-5	4
O=C(C[C@@H]1C[C@H]2c3cc(NS(=O)(=O)c4ccc(F)cc4)ccc3O[C@H]2[C@@H](CO)O1)NC1CCCC1	·	-4	·	·	3	-1
CCC1C(=O)N=C(SCC(=O)Nc2ccc(C(=O)OC)cc2)NC1=O (stereo unspecified)	-2	3	99*	-1	-7	2
CCOc1ccc(-c2nnc3n2N=C(c2ccc(OC)cc2)CS3)cc1	11	-8	-13	-8	·	-2
CCC1=C(OC(=O)N(CC)CC)N2C(=O)OC(=NCC(=O)OC)[C@]2(C)[C@H]2C1=CC[C@H]1C(=O)N(CC(=O)OC)C(=O)[C@H]12	-4	-4	·	24*	7	-4
C[C@H]1CN([C@@H](C)CO)C(=O)c2cccc(NS(=O)(=O)c3cn(C)cn3)c2O[C@@H]1CN(C)C(=O)NC1CCCCC1	·	-7	·	·	11	-1
CN(C[C@H]1[C@H](c2ccccc2)[C@@H](CO)N1CC1CC1)C(=O)c1ccc(F)cc1	·	-2	·	·	-4	0
COCC(=O)N1[C@H](C(=O)NCc2ccccc2)[C@@H](CO)[C@@H]2Cn3c(cccc3=O)[C@@H]21	·	3	·	·	1	0
CCOC(=O)c1c(NC(=O)C2CC(Cl)=CCC2C(=O)O)sc2c1CCCCC2 (stereo unspecified)	1	0	98*	-12	·	11
Cc1ccc(/C=C2\C(=N)N3N=C(CC(=O)N4CCCCC4)SC3=NC2=O)cc1	0	2	11	-52	-1	-4
Cc1occc1C(=O)Nc1ccccc1C(=O)O	-30	-2	3	-1	·	1
O=C(Nc1ccccc1)N[C@@H]1CC[C@H](CCn2cc(-c3ccccc3F)nn2)O[C@H]1CO	·	·	·	·	1	·
CCCNC(=O)C[C@@H]1C[C@@H]2c3cc(NC(=O)CC4CC4)ccc3O[C@@H]2[C@H](CO)O1	·	-3	·	·	-5	-3
O=C(O)C1CCN(C(=O)c2ccc(Cl)cc2)CC1	16	-5	-8	25*	·	0
CC1CN(C(=O)C(C)Sc2nc3ccccc3s2)CC(C)O1 (stereo unspecified)	-11	-2	99*	-5	·	0
S=C(NCCCN1CCOCC1)N1CCN(c2ccccc2)CC1	-6	-4	98*	14	3	3
S=c1[nH]ncn1/N=C/c1ccc(Br)cc1	7	-7	98*	1	·	·
O=C(NCc1ccco1)c1c2c(nc3ccccc13)CCC2	7	2	-8	11	·	0
COc1cccc(C#Cc2ccc3c(c2)[C@H]2[C@H](CCN2C(=O)Cc2ccccc2)[C@H](CO)N3)c1	·	·	·	·	-3	·
S=C(Nc1ccc(Cl)c(Cl)c1)NC1CCCCC1	-4	6	-8	-8	5	·
COC(C[C@H]1O[C@H]1[C@@H](O)[C@@H](C)OCc1ccccc1)OC	-2	2	·	20*	0	2
CC(=O)Nc1ccc(SCC(=O)c2ccc(Br)s2)cc1	-1	10	99*	-18	-9	-4
SMILES	PDI turbidity	ARNT-TACC3 inh	ALR inh	CendR NRP1 mod	ERp5 block	PglD DTNB
O=C(N/N=C/c1ccc(O)cc1)c1cc(-c2ccccc2)nc2ccccc12	-7	-1	30	5	6	-6
CCN(CC)C(=O)Cn1cc(S(=O)(=O)CC(=O)NCc2ccc(C)cc2)c2ccccc21	1	1	·	22*	-7	-1
Cc1ccc(S(=O)(=O)Nc2ccc(O)c3ncccc23)cc1	·	·	88*	2	-2	-1
C[C@@H]1CN([C@H](C)CO)C(=O)c2cc(-c3ccc(C(=O)N(C)C)cc3)cnc2O[C@H]1CN(C)C	·	-3	·	·	-4	-1
CN(C)CCCn1c(SCC(=O)N2c3ccccc3Sc3ccccc32)nc2ccccc2c1=O	14	24	97*	9	-5	-6
CC(C)N1C(=O)C2C(c3ccccc3O)NC(C)(C(=O)O)C2C1=O (stereo unspecified)	-2	-11	89*	-7	-1	5
Cc1cc(N)n(-c2nc3ccccc3s2)n1	4	-4	99*	9	2	·
OC[C@H]1N[C@@H](CNCC2CCC2)[C@@H]1c1ccc(C2=CCCCC2)cc1	·	·	·	·	3	·
CO[C@@H]1CN(C)C(=O)c2ccc(NC(=O)c3nc4ccccc4s3)cc2OC[C@@H](C)N(Cc2ccncc2)C[C@H]1C	·	21	·	·	-1	-2
